# Data taken from paper PMC10812921, “Transcriptional Coactivator BOB1 (OBF1, OCA-B) Modulates the Specificity of DNA Recognition by the POU-Domain Factors OCT1 and OCT2 in a Monomeric Configuration”.
# Columns and labels:
# [1] = target: POU1 (OCT1 POU domain) (human, UniProt P14859 260-458); test: EMSA-SELEX-seq; no BOB1; 20 mM Tris-HCl pH 7.6, 140 mM NaCl, 10% glycerol, 0.5 mM EDTA, 0.05% Triton X-100, 0.1 mg/mL BSA, 0.1 mg/mL poly(dI-dC), 5 mM DTT, room temperature, 20 min; high values mean tight binding; conditions: protein: recombinant; dsDNA, one strand shown
# POU1 (OCT1 POU domain), sequence (P14859 260-458): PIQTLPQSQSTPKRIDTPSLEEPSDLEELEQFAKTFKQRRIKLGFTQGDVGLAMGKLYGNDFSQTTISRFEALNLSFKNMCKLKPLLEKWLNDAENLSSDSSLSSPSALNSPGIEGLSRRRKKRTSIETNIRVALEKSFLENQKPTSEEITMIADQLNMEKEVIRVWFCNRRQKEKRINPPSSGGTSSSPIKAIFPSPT
# How it was run: (§1)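 In this selection, tagged POU-domain proteins from E. coli BL21, purified under denaturing conditions and renatured, were bound to a PCR-amplified double-stranded random 35-nt library with or without coactivator protein. Reactions held 30 ng protein, 300 ng library and, where used, 28 ng coactivator protein in 20 μL Tris–HCl pH 7.6 binding buffer for 20 min at RT. Complex bands were cut from native 6% PAGE, eluted and PCR-amplified over four rounds, then Illumina-sequenced, and binding preference is the percentage of sequenced 8-mers matching a motif pattern.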
# [2] = target: T1, POU2 (OCT2 POU domain) (human, UniProt P09086 175-386); test: as above; conditions: protein: recombinant; dsDNA, one strand shown
# T1 sequence: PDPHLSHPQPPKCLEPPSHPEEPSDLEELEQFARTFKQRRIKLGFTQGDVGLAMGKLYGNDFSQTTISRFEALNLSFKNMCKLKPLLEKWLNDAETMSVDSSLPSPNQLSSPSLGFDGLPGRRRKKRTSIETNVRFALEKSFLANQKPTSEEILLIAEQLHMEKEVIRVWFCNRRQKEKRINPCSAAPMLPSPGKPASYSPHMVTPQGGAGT
# How it was run: as §1
# [3] = target: POU1 (OCT1 POU domain);BOB1 (OBF1, OCA-B) (human;human, UniProt P14859;Q16633 260-458;1-256, |); test: EMSA-SELEX-seq; with BOB1 (ternary complex band); 20 mM Tris-HCl pH 7.6, 140 mM NaCl, 10% glycerol, 0.5 mM EDTA, 0.05% Triton X-100, 0.1 mg/mL BSA, 0.1 mg/mL poly(dI-dC), 5 mM DTT, room temperature, 20 min; high values mean tight binding; conditions: protein: recombinant;recombinant; copies: 1;1; dsDNA, one strand shown
# How it was run: as §1
# [4] = target: T2, POU2 (OCT2 POU domain);BOB1 (OBF1, OCA-B) (human;human, UniProt P09086;Q16633 175-386;1-256, |); test: as above; conditions: protein: recombinant;recombinant; copies: 1;1; dsDNA, one strand shown
# T2 sequence 1: T1 sequence
# T2 sequence 2: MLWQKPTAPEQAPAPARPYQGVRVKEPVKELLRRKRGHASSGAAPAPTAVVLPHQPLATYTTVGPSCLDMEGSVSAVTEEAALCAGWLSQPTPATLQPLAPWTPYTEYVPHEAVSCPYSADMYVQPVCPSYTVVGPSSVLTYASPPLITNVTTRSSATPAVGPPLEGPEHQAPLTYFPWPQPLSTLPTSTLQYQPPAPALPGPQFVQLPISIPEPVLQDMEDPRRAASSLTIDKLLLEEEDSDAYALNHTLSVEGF
# How it was run: as §1
Sequence,binding signal [1],binding signal [2],binding signal [3],binding signal [4]
ACCCAAAT,0.0477 % of ANNNNAAN 8-mers,0.0391 % of ANNNNAAN 8-mers,0.0753 % of ANNNNAAN 8-mers,0.0355 % of ANNNNAAN 8-mers
ATAATAAT,0.273 % of ANNNNAAN 8-mers,0.353 % of ANNNNAAN 8-mers,0.11 % of ANNNNAAN 8-mers,0.143 % of ANNNNAAN 8-mers
AAGAAAAG,0.0732 % of ANNNNAAN 8-mers,0.0633 % of ANNNNAAN 8-mers,0.0905 % of ANNNNAAN 8-mers,0.0652 % of ANNNNAAN 8-mers
ACGAGAAT,0.0492 % of ANNNNAAN 8-mers,0.0547 % of ANNNNAAN 8-mers,0.0347 % of ANNNNAAN 8-mers,0.0553 % of ANNNNAAN 8-mers
AAGATAAA,0.0622 % of ANNNNAAN 8-mers,0.0662 % of ANNNNAAN 8-mers,0.0585 % of ANNNNAAN 8-mers,0.0405 % of ANNNNAAN 8-mers
ATACAAAT,0.318 % of ANNNNAAN 8-mers,0.269 % of ANNNNAAN 8-mers,0.526 % of ANNNNAAN 8-mers,0.498 % of ANNNNAAN 8-mers
ATTCTAAG,0.0747 % of ANNNNAAN 8-mers,0.0857 % of ANNNNAAN 8-mers,0.0593 % of ANNNNAAN 8-mers,0.0702 % of ANNNNAAN 8-mers
ATCAGAAA,0.0446 % of ANNNNAAN 8-mers,0.0529 % of ANNNNAAN 8-mers,0.0546 % of ANNNNAAN 8-mers,0.0438 % of ANNNNAAN 8-mers
ATATCAAC,0.0481 % of ANNNNAAN 8-mers,0.0449 % of ANNNNAAN 8-mers,0.0367 % of ANNNNAAN 8-mers,0.0471 % of ANNNNAAN 8-mers
ATGGCAAA,0.0774 % of ANNNNAAN 8-mers,0.057 % of ANNNNAAN 8-mers,0.113 % of ANNNNAAN 8-mers,0.0776 % of ANNNNAAN 8-mers
ACGAAAAG,0.032 % of ANNNNAAN 8-mers,0.0368 % of ANNNNAAN 8-mers,0.046 % of ANNNNAAN 8-mers,0.0413 % of ANNNNAAN 8-mers
AGTTAAAC,0.0461 % of ANNNNAAN 8-mers,0.0593 % of ANNNNAAN 8-mers,0.0499 % of ANNNNAAN 8-mers,0.0553 % of ANNNNAAN 8-mers
AGGAGAAC,0.0275 % of ANNNNAAN 8-mers,0.0363 % of ANNNNAAN 8-mers,0.0261 % of ANNNNAAN 8-mers,0.0149 % of ANNNNAAN 8-mers
AGAATAAT,0.203 % of ANNNNAAN 8-mers,0.3 % of ANNNNAAN 8-mers,0.0948 % of ANNNNAAN 8-mers,0.122 % of ANNNNAAN 8-mers
